We go through 38 targets from the supplement of paper PMC10849652.

The full data set covers some 7,900 targets. This sample favours those with a hit. About 0.6% of all pairs of compound and target were hits.

Sequence of UniProt P02786 (P02786 whole entry, looked up): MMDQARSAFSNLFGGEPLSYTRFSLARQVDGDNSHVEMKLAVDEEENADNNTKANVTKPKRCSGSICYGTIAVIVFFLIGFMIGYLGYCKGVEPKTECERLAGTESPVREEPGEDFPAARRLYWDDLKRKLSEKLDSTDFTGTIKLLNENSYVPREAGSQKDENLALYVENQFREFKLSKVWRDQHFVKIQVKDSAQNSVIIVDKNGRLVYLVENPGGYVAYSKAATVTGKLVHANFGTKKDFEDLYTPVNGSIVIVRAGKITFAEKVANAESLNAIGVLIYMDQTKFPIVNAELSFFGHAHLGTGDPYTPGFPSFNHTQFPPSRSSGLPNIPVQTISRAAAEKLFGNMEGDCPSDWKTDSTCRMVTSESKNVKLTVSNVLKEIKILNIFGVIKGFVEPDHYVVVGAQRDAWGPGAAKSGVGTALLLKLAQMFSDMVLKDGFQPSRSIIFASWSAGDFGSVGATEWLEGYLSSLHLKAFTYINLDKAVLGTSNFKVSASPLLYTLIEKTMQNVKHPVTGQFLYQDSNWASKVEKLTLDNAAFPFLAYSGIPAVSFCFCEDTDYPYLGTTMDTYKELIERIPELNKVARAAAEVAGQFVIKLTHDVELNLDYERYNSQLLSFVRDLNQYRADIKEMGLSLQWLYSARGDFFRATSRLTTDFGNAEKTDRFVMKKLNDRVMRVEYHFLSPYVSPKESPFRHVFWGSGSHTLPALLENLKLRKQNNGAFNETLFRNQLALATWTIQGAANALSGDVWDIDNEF
Sequence of UniProt Q5T5C0 (Q5T5C0 whole entry, looked up): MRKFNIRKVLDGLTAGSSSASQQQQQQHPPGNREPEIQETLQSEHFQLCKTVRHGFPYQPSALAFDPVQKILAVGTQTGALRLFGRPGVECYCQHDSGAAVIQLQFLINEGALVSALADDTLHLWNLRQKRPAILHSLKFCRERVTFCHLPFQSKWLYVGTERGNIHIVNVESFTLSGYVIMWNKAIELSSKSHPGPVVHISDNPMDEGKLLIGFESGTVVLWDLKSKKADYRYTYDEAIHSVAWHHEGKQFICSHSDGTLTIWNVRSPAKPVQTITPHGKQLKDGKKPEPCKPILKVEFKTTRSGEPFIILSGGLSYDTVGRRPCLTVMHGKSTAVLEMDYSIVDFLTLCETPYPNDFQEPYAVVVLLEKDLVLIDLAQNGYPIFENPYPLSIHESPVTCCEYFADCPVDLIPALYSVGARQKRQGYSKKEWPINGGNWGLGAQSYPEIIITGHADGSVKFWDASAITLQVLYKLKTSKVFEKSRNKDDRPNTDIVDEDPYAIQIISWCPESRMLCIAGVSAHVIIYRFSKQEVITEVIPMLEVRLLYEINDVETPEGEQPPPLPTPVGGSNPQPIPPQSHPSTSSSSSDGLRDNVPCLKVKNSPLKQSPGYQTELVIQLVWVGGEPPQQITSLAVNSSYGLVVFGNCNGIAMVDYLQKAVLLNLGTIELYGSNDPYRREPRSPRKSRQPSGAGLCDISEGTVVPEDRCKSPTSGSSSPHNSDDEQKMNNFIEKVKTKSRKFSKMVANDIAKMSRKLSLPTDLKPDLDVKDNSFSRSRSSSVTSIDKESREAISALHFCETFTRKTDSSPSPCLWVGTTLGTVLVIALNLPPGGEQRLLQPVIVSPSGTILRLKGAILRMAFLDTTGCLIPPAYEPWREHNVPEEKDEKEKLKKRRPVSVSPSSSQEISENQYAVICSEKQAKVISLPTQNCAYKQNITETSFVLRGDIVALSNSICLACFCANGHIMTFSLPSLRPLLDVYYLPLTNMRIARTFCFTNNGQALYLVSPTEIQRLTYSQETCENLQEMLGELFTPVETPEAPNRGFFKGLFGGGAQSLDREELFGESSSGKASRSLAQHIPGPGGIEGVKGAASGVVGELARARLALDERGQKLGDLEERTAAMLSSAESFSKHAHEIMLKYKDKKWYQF
Sequence of UniProt Q96BW9 (Q96BW9 whole entry, looked up): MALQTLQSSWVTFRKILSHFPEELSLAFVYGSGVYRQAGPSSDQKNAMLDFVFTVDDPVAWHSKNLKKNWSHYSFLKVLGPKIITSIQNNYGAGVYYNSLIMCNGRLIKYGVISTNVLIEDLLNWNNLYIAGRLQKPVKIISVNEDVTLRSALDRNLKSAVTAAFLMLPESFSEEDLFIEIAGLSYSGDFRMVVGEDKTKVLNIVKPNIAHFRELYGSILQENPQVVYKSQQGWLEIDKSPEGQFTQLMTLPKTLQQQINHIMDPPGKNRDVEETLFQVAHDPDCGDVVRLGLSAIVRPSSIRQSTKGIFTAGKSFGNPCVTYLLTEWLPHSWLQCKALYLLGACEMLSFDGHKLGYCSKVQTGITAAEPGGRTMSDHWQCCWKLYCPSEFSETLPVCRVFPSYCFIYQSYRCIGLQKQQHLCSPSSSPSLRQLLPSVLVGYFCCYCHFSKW
Sequence of UniProt P63165 (P63165 whole entry, looked up): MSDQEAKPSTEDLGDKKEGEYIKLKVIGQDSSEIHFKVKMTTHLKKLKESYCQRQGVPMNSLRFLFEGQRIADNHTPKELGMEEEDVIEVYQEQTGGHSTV
Sequence of UniProt Q92536 (Q92536 whole entry, looked up): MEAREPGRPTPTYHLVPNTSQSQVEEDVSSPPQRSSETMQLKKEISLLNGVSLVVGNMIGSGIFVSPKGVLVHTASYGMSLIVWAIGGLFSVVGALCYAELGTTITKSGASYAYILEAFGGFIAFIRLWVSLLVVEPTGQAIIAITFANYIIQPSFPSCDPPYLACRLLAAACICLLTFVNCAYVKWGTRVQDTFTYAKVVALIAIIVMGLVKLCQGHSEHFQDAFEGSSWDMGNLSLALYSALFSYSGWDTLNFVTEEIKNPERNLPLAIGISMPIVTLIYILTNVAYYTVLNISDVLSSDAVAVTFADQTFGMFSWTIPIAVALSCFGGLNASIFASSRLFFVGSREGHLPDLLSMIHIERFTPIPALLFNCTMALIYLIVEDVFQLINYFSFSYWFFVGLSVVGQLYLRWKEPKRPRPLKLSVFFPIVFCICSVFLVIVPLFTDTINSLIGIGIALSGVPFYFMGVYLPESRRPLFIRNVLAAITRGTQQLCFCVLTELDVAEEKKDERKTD
Sequence of UniProt O15198 (O15198 whole entry, looked up): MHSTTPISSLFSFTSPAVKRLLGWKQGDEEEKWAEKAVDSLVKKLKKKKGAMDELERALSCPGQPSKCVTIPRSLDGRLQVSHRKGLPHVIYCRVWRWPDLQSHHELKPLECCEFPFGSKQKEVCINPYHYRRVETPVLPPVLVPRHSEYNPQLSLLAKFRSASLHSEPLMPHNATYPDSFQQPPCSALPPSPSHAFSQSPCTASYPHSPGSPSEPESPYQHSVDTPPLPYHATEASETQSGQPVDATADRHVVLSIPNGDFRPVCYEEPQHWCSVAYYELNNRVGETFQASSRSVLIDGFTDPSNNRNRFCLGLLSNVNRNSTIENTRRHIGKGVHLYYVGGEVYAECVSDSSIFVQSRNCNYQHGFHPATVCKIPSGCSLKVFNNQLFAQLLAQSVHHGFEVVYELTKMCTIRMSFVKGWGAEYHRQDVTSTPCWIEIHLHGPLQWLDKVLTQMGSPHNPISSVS
Sequence of UniProt P31641 (P31641 whole entry, looked up): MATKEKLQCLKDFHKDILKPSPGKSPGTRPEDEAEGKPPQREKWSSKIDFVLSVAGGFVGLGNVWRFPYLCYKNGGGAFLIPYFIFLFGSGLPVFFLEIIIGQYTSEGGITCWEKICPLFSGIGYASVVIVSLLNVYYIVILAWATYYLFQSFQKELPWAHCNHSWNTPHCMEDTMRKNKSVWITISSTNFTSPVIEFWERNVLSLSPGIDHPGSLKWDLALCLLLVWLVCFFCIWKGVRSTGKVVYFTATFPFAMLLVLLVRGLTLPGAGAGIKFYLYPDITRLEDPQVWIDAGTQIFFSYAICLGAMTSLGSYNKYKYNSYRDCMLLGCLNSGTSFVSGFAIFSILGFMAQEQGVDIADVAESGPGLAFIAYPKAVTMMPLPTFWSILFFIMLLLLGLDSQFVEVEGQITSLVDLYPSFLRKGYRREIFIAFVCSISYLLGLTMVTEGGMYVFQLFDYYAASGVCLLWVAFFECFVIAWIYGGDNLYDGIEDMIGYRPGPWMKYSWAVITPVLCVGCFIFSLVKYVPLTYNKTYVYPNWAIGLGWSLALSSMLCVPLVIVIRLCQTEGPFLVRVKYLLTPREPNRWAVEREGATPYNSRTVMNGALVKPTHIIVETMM
Sequence of UniProt Q02447 (Q02447 whole entry, looked up): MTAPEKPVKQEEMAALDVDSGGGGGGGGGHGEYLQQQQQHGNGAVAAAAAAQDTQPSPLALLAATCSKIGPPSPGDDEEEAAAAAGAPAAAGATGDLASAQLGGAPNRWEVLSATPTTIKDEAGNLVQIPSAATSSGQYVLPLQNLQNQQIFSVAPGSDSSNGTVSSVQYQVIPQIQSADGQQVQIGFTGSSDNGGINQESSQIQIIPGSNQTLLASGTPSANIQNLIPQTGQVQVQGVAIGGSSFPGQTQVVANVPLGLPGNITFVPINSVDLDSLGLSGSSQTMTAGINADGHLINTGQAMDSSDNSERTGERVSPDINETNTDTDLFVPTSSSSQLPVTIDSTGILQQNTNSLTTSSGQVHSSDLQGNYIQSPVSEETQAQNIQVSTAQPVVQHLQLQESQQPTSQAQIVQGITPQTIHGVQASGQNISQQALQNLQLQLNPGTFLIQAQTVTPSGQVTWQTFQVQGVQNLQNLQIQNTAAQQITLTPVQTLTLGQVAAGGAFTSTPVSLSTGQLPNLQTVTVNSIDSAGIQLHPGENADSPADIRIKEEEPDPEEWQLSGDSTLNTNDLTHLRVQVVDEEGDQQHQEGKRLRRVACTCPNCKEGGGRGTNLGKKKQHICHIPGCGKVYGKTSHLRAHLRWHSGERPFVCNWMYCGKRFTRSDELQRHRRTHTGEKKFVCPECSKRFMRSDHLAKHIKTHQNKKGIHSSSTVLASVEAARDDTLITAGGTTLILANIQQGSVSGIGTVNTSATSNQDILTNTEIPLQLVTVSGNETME
Sequence of UniProt Q8WVK2 (Q8WVK2 whole entry, looked up): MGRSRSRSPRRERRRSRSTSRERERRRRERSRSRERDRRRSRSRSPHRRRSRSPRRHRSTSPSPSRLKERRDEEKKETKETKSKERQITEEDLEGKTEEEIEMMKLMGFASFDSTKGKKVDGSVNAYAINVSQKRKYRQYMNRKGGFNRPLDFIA

Compound in this test: COc1cccc2cc(-c3nc([C@H]4CC[C@H](C(=O)O)CC4)n4ncnc(N)c34)[nH]c12
As to the kind of experiment: log2 fold change, soluble protein after heating vs DMSO (PISA); higher = thermal stabilisation; K562 cells, 10 uM, 30 min; active = over 0.2 and 3.5 SD of the protein, either way, in both replicates (recomputed). Put shortly:
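For each measurement, 10 μM compound was applied for 30 min to K562 cells at 2×10^6 cells/mL. Aliquots were heated for 3 min across 48°C-58°C, pooled, and extracted in PBS with 0.5% NP-40 at 4°C; the supernatant after 21,000xg for 90 min was soluble protein. This was quantified by TMTpro 16plex LC-MS/MS with channel sums equalised, and thermal stability was reported relative to control samples from duplicates, on a log2 fold-change scale.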
In the case of SNRNP27 (UniProt Q8WVK2), the log2 fold change was 0.135 (inactive).
As to SRP68 (UniProt Q9UHB9), the log2 fold change was -0.126 (inactive).
The result for SP3 (UniProt Q02447) reads -0.04 (inactive).
With TLK2 isoform 2 (UniProt Q86UE8), the log2 fold change is 0.06 (inactive).
Regarding STAT6 (UniProt P42226), the log2 fold change is 0.155 (inactive).
Take SLC38A9 (UniProt Q8NBW4): the log2 fold change was 0.121 (inactive).
The result for STAM2 (UniProt O75886) reads -0.066 (inactive); that for SLC30A7 (UniProt Q8NEW0), 0.184 (inactive); that for STARD7 (UniProt Q9NQZ5), 0.031 (inactive).
As for SUMO1 (UniProt P63165), the log2 fold change was 0.055 (inactive).
STAT5A (UniProt P42229): the log2 fold change is -0.128 (inactive).
For SRPRA (UniProt P08240) the value was -0.002 (inactive); for TBC1D15 isoform 3 (UniProt Q8TC07), -0.06 (inactive).
As for TFRC (UniProt P02786), the log2 fold change is 0.063 (inactive).
SRSF7 (UniProt Q16629): the log2 fold change was 0.013 (inactive).
Take TAMM41 isoform 3 (UniProt Q96BW9): the log2 fold change is 0.112 (inactive).
For STK38 (UniProt Q15208) the value was -0.01 (inactive); for SLC6A6 (UniProt P31641), 0.041 (inactive); for TBC1D23 (UniProt Q9NUY8), 0.021 (inactive).
The result for SMAD9 (UniProt O15198) reads -0.005 (inactive).
Turning to SRSF3 (UniProt P84103), the log2 fold change was -0.009 (inactive).
Take TBCD (UniProt Q9BTW9): the log2 fold change was 0.023 (inactive).
On to TECR (UniProt Q9NZ01), for which the log2 fold change is 0.034 (inactive).
The result for STK39 (UniProt Q9UEW8) reads -0.036 (inactive).
With TAF9 (UniProt Q16594), the log2 fold change was 0.019 (inactive).
Regarding SUPT16H (UniProt Q9Y5B9), the log2 fold change is -0.023 (inactive).
As to SRFBP1 (UniProt Q8NEF9), the log2 fold change was -0.072 (inactive).
As for SLC9A6 isoform 2 (UniProt Q92581), the log2 fold change is 0.071 (inactive).
Turning to SNX11 (UniProt Q9Y5W9), the log2 fold change is 0.038 (inactive).
As to SREK1 isoform 2 (UniProt Q8WXA9), the log2 fold change is 0.06 (inactive).
For SMAD2 (UniProt Q15796), the log2 fold change was -0.032 (inactive).
As for TBC1D5 isoform 2 (UniProt Q92609), the log2 fold change is 0.003 (inactive).
Take SLC25A36 (UniProt Q96CQ1): the log2 fold change was 0.001 (inactive).
On to SLC7A6 (UniProt Q92536), for which the log2 fold change is 0.048 (inactive).
As for SUGP1 (UniProt Q8IWZ8), the log2 fold change is -0.02 (inactive).
Take TAOK1 (UniProt Q7L7X3): the log2 fold change is 0.011 (inactive).
In the case of STXBP5 (UniProt Q5T5C0), the log2 fold change was 0.003 (inactive).
For SURF1 (UniProt Q15526) the value was 0.083 (inactive).
